MRP reversal = MRP-mediated drug resistance reversal | H69AR cells + 2 uM doxorubicin, CellTiter-Glo, 72 h | differential viability (reversal), % at 10 µM | actives 0.04% (n = 85,000);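 active = viability drop by adding the cancer drug above about 55%, with treated viability meeting a 40% cutoff, limit read from the data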;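 note: larger differential means the compound sensitizes cells more to doxorubicin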
sEH activator = increases human soluble epoxide hydrolase activity | purified human sEH enzymatic activity, activator screen | activation, % at 2 µM | actives 0.04% (n = 91,000) | AID 717; in the data active = activation above about 37%
Target sequence (P34913 whole entry, looked up): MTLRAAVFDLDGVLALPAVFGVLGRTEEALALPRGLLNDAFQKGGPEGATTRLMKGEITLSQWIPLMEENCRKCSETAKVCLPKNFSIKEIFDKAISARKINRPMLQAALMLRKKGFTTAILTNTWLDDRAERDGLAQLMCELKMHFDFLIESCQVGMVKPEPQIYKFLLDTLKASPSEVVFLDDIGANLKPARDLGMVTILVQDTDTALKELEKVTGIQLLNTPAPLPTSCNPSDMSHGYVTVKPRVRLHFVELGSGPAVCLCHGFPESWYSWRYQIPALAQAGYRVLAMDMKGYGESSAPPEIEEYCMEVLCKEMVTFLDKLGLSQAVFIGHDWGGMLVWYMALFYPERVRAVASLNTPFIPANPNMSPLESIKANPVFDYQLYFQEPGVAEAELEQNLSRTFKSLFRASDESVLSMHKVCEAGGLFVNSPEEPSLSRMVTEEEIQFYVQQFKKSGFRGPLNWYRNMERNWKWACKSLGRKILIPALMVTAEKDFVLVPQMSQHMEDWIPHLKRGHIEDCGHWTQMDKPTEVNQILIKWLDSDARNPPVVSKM
sdo1 growth = sdo1-depleted yeast growth rescue. z-score at 10 µM. actives 0.21% (n = 140,000). S. cerevisiae sdo1-depleted JHY4D growth rescue, OD600 30 h; active compounds read high; pdr5 snq2 efflux-pump mutant strain;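 active = z-score above 3 at both the 24 hr and the 30 hr optical density reads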
Phagocytosis inh = inhibitors of macrophage phagocytosis; actives 0.07% (n = 110,000); inhibition, % at 5 µM; J774A.1 macrophage IgG-bead phagocytosis, imaging; AID 1029;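 active = inhibition above the mean of the plate negative controls plus 5 SD, cut at about 13% in these data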;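 note: phagocytic index as fraction of beads internalized from green versus red external bead signal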
MRP-1 activ = activates MRP-1. H69AR cells + doxorubicin, viability rescue, CellTiter-Glo. viability increase, % at 10 µM. actives 0.61% (n = 140,000);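 active = viability gain under doxorubicin at or above a set limit, the compound median plus 3 SD, cut at about 4.7% in these data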;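 note: MRP-1 overexpressing cells given doxorubicin 25 µM after compound pretreatment; 18-22 h compound pretreatment then 72 h with doxorubicin before readout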
sEH inh = inhibitors of human soluble epoxide hydrolase | actives 0.34% (n = 91,000) | inhibition, % at 2 µM | recombinant human sEH enzymatic activity assay | AID 707 | P34913; in the data active = inhibition above about 80%
sdo1 rescue conf = SDO1-depleted yeast growth rescue confirmation | shares compounds with sdo1 growth | S. cerevisiae JHY4D (SDO1-depleted) growth rescue, OD600, 30 h; active compounds read high; efflux-deficient strain, SNQ2 and PDR5 mutated | OD recovery (concentration not given with the values) | actives 44% (n = 440);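 active = yeast growth recovered at 30 hours, either rising with dose fitted slope above 0.001 or with average optical density gain above 0.07, some results past the limit were not filed as active; inactive = growth falling with dose or no effect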
A number is an active result; – = inactive; · = not tested or not shown; ! = not confirmed by another sample; [ ] = dose if it differs, or a comment. In the library only some 1% were active in any assay of this set; here they are far more common.

SMILES | MRP reversal | sEH activator | sdo1 growth | Phagocytosis inh | MRP-1 activ | sEH inh | sdo1 rescue conf
COC(C(=O)Nc1ccc(S(=O)(=O)Nc2cccc3ccccc23)cc1)c1ccccc1 (stereo unspecified) | · | · | 8.78 | – | – | · | –
CSCCC(NS(=O)(=O)c1ccc(Cl)cc1)C(=O)OCC(=O)c1c(C)[nH]c2ccccc12 (stereo unspecified) | · | · | 6.22 | – | – | · | –
CC1=NN(C(=O)c2ccc(Cn3nc(C)c([N+](=O)[O-])c3C)cc2)C(O)(C(F)(F)F)C1 (stereo unspecified) | · | – | – | – | – | – | ·
O=C(c1cc2c(s1)-c1ccccc1OC2)N1CCc2ccccc2C1 | · | · | – | · | – | · | ·
CCCCNC1C(CC)C(CCC)C(C#N)(C#N)C1(C#N)C#N (stereo unspecified) | · | 44 | – | – | – | – | ·
CC(C)NS(=O)(=O)c1ccc(OCC(=O)NCC2CCCO2)c(Cl)c1 (stereo unspecified) | – | – | – | – | – | – | ·
COC(=O)C1C(=O)OC(C)(C)C1C(C)C(=O)c1ccccc1 (stereo unspecified) | – | – | 4.8 | – | – | – | –
Cc1ccc(C(=O)NCC(=O)OCC(=O)c2ccc3c(c2)OCCO3)cc1C | · | – | 3.1 | – | – | – | –
CCOC(=O)C1=C(CSc2n[nH]c(N)n2)NC(=O)NC1C (stereo unspecified) | – | – | – | – | – | – | ·
Cc1cc(S(=O)(=O)NCC(C)C)ccc1OCC(=O)NCC1CCCO1 (stereo unspecified) | · | · | 7.79 | – | – | · | –
Cc1ccc(C2/C(=C(\O)c3ccc4c(c3)OCCO4)C(=O)C(=O)N2CCCN(C)C)o1 (stereo unspecified) | – | – | 6.86 | – | – | – | 0.0972
CCN(CC)S(=O)(=O)c1ccc(Cc2ncc(C(F)(F)F)cc2Cl)s1 | – | – | 12 | – | – | – | 0.076
CCc1cc(=O)oc2cc(OC(C)C(=O)O)c(Cl)cc12 (stereo unspecified) | – | · | 3.1 | – | – | · | 0.092
O=C(NNS(=O)(=O)c1ccc2ccccc2c1)c1cc(-c2ccccn2)nc2ccccc12 | · | · | – | – | – | · | ·
O=C(c1cccc(F)c1)N1CCCC(C(=O)N2CCCC2)C1 (stereo unspecified) | – | – | – | – | – | – | 0.083
CCN(CCNC(=O)C1CCN(Cc2nc(-c3ccc(Cl)cc3)oc2C)CC1)c1ccccc1 | – | – | – | – | – | 83.7 | ·
CC(C)(C)NC(=O)NC(=O)COc1ccccn1 | – | – | 3.2 | – | – | – | –
CCn1nnnc1SCC(=O)c1ccc2c(c1)OCCO2 | – | – | 10.2 | · | – | – | –
CCOC(=O)c1cccnc1SCC(=O)NC(C)CC (stereo unspecified) | – | – | – | · | – | – | 0.0902
Cc1c(Cl)cccc1NC(=O)c1ccc(-n2ccnc2)nc1 | · | – | 3.5 | · | – | – | –
C=CC[C@@H]1Cc2c(Br)ccc(Br)c2[C@@H](CC=C)N1 | · | · | 6.5 | – | – | · | 0.1
NS(=O)(=O)c1ccc(Cc2ncc(C(F)(F)F)cc2Cl)s1 | – | – | – | · | – | – | ·
O=C(CC1S/C(=N/N=C/c2c[nH]c3ccc(OCc4ccccc4)cc23)NC1=O)Nc1ccccc1 (stereo unspecified) | · | · | – | – | – | · | ·
Cc1ccc(C(=O)Oc2cc(C)n(C)c(=O)c2)cc1 | · | – | – | · | – | – | ·
COc1cc(C(=O)N2CCC(C(=O)Nc3cccc(C(C)=O)c3)CC2)cc(OC)c1OC | – | · | – | – | – | · | –
SMILES | MRP reversal | sEH activator | sdo1 growth | Phagocytosis inh | MRP-1 activ | sEH inh | sdo1 rescue conf
CCOC(=O)C1CCCN(C(=O)Nc2cccc(Cl)c2)C1 (stereo unspecified) | – | – | – | – | – | – | –
Cc1ccc(S(=O)(=O)N2CCCCC2)cc1NC(=O)COC(=O)Cc1c(F)cccc1Cl | · | · | 16.9 | – | – | · | 0.0896
COc1ccc(-c2nnc(SC(C)C(=O)NNC(=O)c3ccc(C)cc3)o2)cc1 (stereo unspecified) | · | · | – | · | – | · | ·
Cc1nnc(NC(=O)CSc2ncnc3scc(-c4ccccc4)c23)s1 | · | – | – | · | – | – | 0.087
O=C(Nc1ccc2c(c1)OCCO2)NC1CCCCC1 | – | – | – | – | – | 88.9 | ·
CN(C)CCCNC(=O)C1CCNCC1 | – | · | 3.07 | – | – | · | 0.104
O=C(C1COc2ccccc2O1)N1CCN(c2ccccc2F)CC1 (stereo unspecified) | – | – | 3.15 | – | – | – | 0.114
CCCc1nn(C)c(C(=O)Nc2ccc3ccccc3c2)c1Cl | · | · | 4.1 | – | – | · | 0.096
CCOC(=O)Cc1csc(NC(=S)NC(=O)C(C)(C)C)n1 | · | · | – | – | 13 | · | ·
Cc1cccc(NC2SC(=O)N(c3ccccc3)C2=O)c1 (stereo unspecified) | – | – | – | – | – | – | ·
O=C(CC1S/C(=N/N=C/c2c[nH]c3ccccc23)NC1=O)Nc1ccccc1 (stereo unspecified) | · | · | 3.89 | – | – | · | 0.0847
CCOCCCNC(=O)C1CCC(CNS(=O)(=O)c2cccc3nsnc23)CC1 (stereo unspecified) | – | · | – | · | – | · | ·
O=C(NCc1cccs1)c1nc2ncccn2n1 | – | – | 3 | – | – | – | –
Cc1ccc(C)n1CCN1CCN(C(=O)c2ccco2)CC1 | – | – | 3! | – | – | – | –
O=C(NCc1ccccc1)c1cccc(Br)n1 | · | · | 14.7 | · | – | · | –
CC1=C(C(=O)NCc2ccc3c(c2)OCO3)C2(CCC(C)CC2)OC1=O (stereo unspecified) | – | · | – | – | – | · | –
Cc1cc(Cl)ccc1OC(C)C(=O)Nc1ccc([N+](=O)[O-])cn1 (stereo unspecified) | · | · | – | – | – | · | ·
CCc1c(C(=O)NCc2ccccc2Cl)[nH]c(C)c1C(C)=O | – | · | – | – | – | · | ·
COc1ccccc1/C=N/NC(=O)CCn1cnc2ccccc21 | · | · | – | · | – | · | ·
COC(=O)CC1SC(=O)NC1=Nc1ccc(O)cc1 (stereo unspecified) | – | – | – | · | – | – | ·
CCOCC(=O)Nc1nnc(COc2ccc(Cl)cc2)s1 | · | – | – | – | – | – | ·
Cc1c(C#N)c2ncn(CCCN(C)C)c(=O)c2n1-c1ccccc1 | – | – | 3.58 | – | – | – | 0.102
COC(=O)c1sccc1NC(=O)c1cc(OC)cc(OC)c1 | – | – | – | · | – | – | ·
Cc1cc(C)nc(N(C#N)S(=O)(=O)c2ccc(Br)cc2)n1 | – | – | 12 | · | – | – | –
Cc1ccc(CNn2cnnc2SCc2ccc(F)cc2)cc1 | – | – | – | · | – | – | ·
CCOC(=O)c1c(NC(=O)CSc2nncs2)sc(C)c1C | · | – | – | · | – | – | –
Cc1ccc(-c2cccc(C(=O)NCc3ccccc3)n2)c2ccccc12 | · | · | – | · | – | · | ·
COc1ccc2cc3cc(C(=O)Nc4ccc5c(c4)OCCO5)oc3nc2c1 | – | – | – | – | – | – | –
CCN(CC)S(=O)(=O)c1ccc(-c2nnc(SCC(=O)Nc3nc(C)cs3)o2)cc1 | – | · | – | – | – | · | –
COc1ccc(-c2cc3nc(C)cc(C)n3n2)c(OC)c1 | – | · | · | · | · | · | ·
